Source: PubChem BioAssay AID1159580 (chemical genetic matrix, 2015)
Values joined by “and” are separate entries in the source; they are usually repeats but may differ in a detail not shown here. Equal values may be shown once. Screen size: about 5,500 compounds; about 2,000 (36%) were called active. About 18% were inconclusive and are not listed. Rule as the data show it: active = normalized growth mostly below about 0.91 (no sharp cut-off); inconclusive = no clear call, values can overlap the other calls; inactive = mostly above about 0.92. The list shows a part of the results.

Assay: chemical genetic growth profiling, strain panel (AID 1159580);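 also: tested at 20 µM; growth read once vehicle control cultures reached saturation at 30 °C; 1 = growth at the plate median or of vehicle wells; lower values mean less growth of the strain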
Conditions: growth OD
[1] = S. cerevisiae deletion strains, locus YAL013W, strain DEP1, stronger effect = lower value
[2] = S. cerevisiae deletion strains, locus YHR030C, strain SLT2, stronger effect = lower value
[3] = S. cerevisiae deletion strains, locus YHR079C, strain IRE1, stronger effect = lower value
[4] = S. cerevisiae deletion strains, locus YJL095W, strain BCK1, stronger effect = lower value
[5] = S. cerevisiae deletion strains, locus YJR066W, strain TOR1, stronger effect = lower value
[6] = S. cerevisiae deletion strains, locus YLR113W, strain HOG1, stronger effect = lower value
[7] = S. cerevisiae deletion strains, locus YNL183C, strain NPR1, stronger effect = lower value
[8] = S. cerevisiae deletion strains, locus YOR231W, strain MKK1, stronger effect = lower value
[9] = S. cerevisiae deletion strains, locus YPL256C, strain CLN2, stronger effect = lower value

Measured: normalized growth

COc1ccc(C(=O)O)c(O)c1OC
inactive: [1] 1.05 | S. cerevisiae deletion strains, locus YBR021W, strain FUR4, stronger effect = lower value 1.03 | S. cerevisiae deletion strains, locus YBR229C, strain ROT2, stronger effect = lower value 1.02 | S. cerevisiae deletion strains, locus YCL029C, strain bik1, stronger effect = lower value 0.992 | S. cerevisiae deletion strains, locus YDL035C, strain GPR1, stronger effect = lower value 1.04 | S. cerevisiae deletion strains, locus YDL074C, strain BRE1, stronger effect = lower value 1.04 | S. cerevisiae deletion strains, locus YDL101C, strain DUN1, stronger effect = lower value 1.01 | S. cerevisiae deletion strains, locus YDL134C, strain PPH21, stronger effect = lower value 1.02 | S. cerevisiae deletion strains, locus YDL185W, strain tfp1, stronger effect = lower value 0.999 | S. cerevisiae deletion strains, locus YDL192W, strain arf1, stronger effect = lower value 0.984 | S. cerevisiae deletion strains, locus YDR101C, strain arx1, stronger effect = lower value 0.985 | S. cerevisiae deletion strains, locus YDR150W, strain NUM1, stronger effect = lower value 1.01 | S. cerevisiae deletion strains, locus YDR162C, strain NBP2, stronger effect = lower value 1.03 | S. cerevisiae deletion strains, locus YDR318W, strain mcm21, stronger effect = lower value 0.988 | S. cerevisiae deletion strains, locus YDR388W, stronger effect = lower value 0.988 | S. cerevisiae deletion strains, locus YDR502C, strain sam2, stronger effect = lower value 0.994 | S. cerevisiae deletion strains, locus YEL061C, strain CIN8, stronger effect = lower value 1.01 | S. cerevisiae deletion strains, locus YER110C, stronger effect = lower value 0.987 | S. cerevisiae deletion strains, locus YER155C, strain BEM2, stronger effect = lower value 1.01 | S. cerevisiae deletion strains, locus YER167W, strain BCK2, stronger effect = lower value 1.02 | S. cerevisiae deletion strains, locus YGL078C, strain dbp3, stronger effect = lower value 0.999 | S. cerevisiae deletion strains, locus YGL086W, strain mad1, stronger effect = lower value 0.994 | S. cerevisiae deletion strains, locus YGL248W, strain PDE1, stronger effect = lower value 1.02 | S. cerevisiae deletion strains, locus YGR078C, strain PAC10, stronger effect = lower value 1.04 | S. cerevisiae deletion strains, locus YGR135W, strain pre9, stronger effect = lower value 1 | S. cerevisiae deletion strains, locus YGR252W, strain gcn5, stronger effect = lower value 1.06 | [2] 1.01 and 1 | S. cerevisiae deletion strains, locus YHR079C, strain IRE1 (second series), stronger effect = lower value 0.986 | [3] 0.996 | S. cerevisiae deletion strains, locus YHR094C, strain hxt1, stronger effect = lower value 0.987 | S. cerevisiae deletion strains, locus YHR129C, strain ARP1, stronger effect = lower value 1.01 | S. cerevisiae deletion strains, locus YHR200W, strain rpn10, stronger effect = lower value 0.997 | S. cerevisiae deletion strains, locus YIL066C, strain RNR3, stronger effect = lower value 1.03 | S. cerevisiae deletion strains, locus YIL073C, strain SPO22, stronger effect = lower value 1.02 | S. cerevisiae deletion strains, locus YIL125W, strain kgd1, stronger effect = lower value 0.988 | S. cerevisiae deletion strains, locus YIR030C, strain dcg1, stronger effect = lower value 0.996 | [4] 1.04 and 1.01 | S. cerevisiae deletion strains, locus YJL134W, strain LCB3, stronger effect = lower value 1.01 | S. cerevisiae deletion strains, locus YJL168C, strain set2, stronger effect = lower value 0.997 | S. cerevisiae deletion strains, locus YJL187C, strain SWE1 (second series), stronger effect = lower value 1.01 | S. cerevisiae deletion strains, locus YJR043C, strain POL32, stronger effect = lower value 1.05 | [5] 0.938 | S. cerevisiae deletion strains, locus YKL009W, strain mrt4, stronger effect = lower value 1.01 | S. cerevisiae deletion strains, locus YKL068W, stronger effect = lower value 0.989 | S. cerevisiae deletion strains, locus YKL085W, strain MDH1 (second series), stronger effect = lower value 0.996 | S. cerevisiae deletion strains, locus YKL085W, strain MDH1, stronger effect = lower value 0.996 | S. cerevisiae deletion strains, locus YKL190W, strain CNB1, stronger effect = lower value 1.01 | S. cerevisiae deletion strains, locus YKR001C, strain vps1, stronger effect = lower value 0.97 | S. cerevisiae deletion strains, locus YLR039C, strain RIC1, stronger effect = lower value 1.09 | S. cerevisiae deletion strains, locus YLR058C, strain SHM2, stronger effect = lower value 1.01 | S. cerevisiae deletion strains, locus YLR102C, strain apc9, stronger effect = lower value 0.996 | [6] 1 | S. cerevisiae deletion strains, locus YLR262C, strain YPT6, stronger effect = lower value 1.12 | S. cerevisiae deletion strains, locus YLR268W, strain sec22, stronger effect = lower value 0.996 | S. cerevisiae deletion strains, locus YLR330W, strain CHS5, stronger effect = lower value 1.01 | S. cerevisiae deletion strains, locus YLR342W, strain FKS1 (second series), stronger effect = lower value 1.01 | S. cerevisiae deletion strains, locus YLR371W, strain rom2, stronger effect = lower value 0.981 | S. cerevisiae deletion strains, locus YLR418C, strain cdc73, stronger effect = lower value 1.04 | S. cerevisiae deletion strains, locus YML016C, strain PPZ1, stronger effect = lower value 1.01 | S. cerevisiae deletion strains, locus YML032C, strain rad52, stronger effect = lower value 1 | S. cerevisiae deletion strains, locus YML124C, strain tub3, stronger effect = lower value 0.997 | S. cerevisiae deletion strains, locus YMR078C, strain ctf18, stronger effect = lower value 0.998 | S. cerevisiae deletion strains, locus YMR223W, strain ubp8, stronger effect = lower value 0.996 | S. cerevisiae deletion strains, locus YMR307W, strain GAS1, stronger effect = lower value 1.22 | S. cerevisiae deletion strains, locus YNL067W, strain RPL9B, stronger effect = lower value 1.02 | S. cerevisiae deletion strains, locus YNL128W, strain TEP1, stronger effect = lower value 1.01 | S. cerevisiae deletion strains, locus YNL153C, strain GIM3, stronger effect = lower value 1.01 | [7] 0.938 | S. cerevisiae deletion strains, locus YNL233W, strain BNI4, stronger effect = lower value 1.02 | S. cerevisiae deletion strains, locus YNL250W, strain rad50, stronger effect = lower value 0.991 | S. cerevisiae deletion strains, locus YNL271C, strain bni1, stronger effect = lower value 0.995 | S. cerevisiae deletion strains, locus YNL298W, strain CLA4, stronger effect = lower value 1.01 | S. cerevisiae deletion strains, locus YNL307C, strain MCK1, stronger effect = lower value 0.988 | S. cerevisiae deletion strains, locus YNR052C, strain pop2, stronger effect = lower value 0.981 | S. cerevisiae deletion strains, locus YOL012C, strain htz1 0.918 | S. cerevisiae deletion strains, locus YOL147C, strain pex11, stronger effect = lower value 0.988 | S. cerevisiae deletion strains, locus YOR061W, strain CKA2, stronger effect = lower value 1.01 | S. cerevisiae deletion strains, locus YOR069W, strain VPS5, stronger effect = lower value 1.01 | S. cerevisiae deletion strains, locus YOR136W, strain idh2, stronger effect = lower value 0.991 | S. cerevisiae deletion strains, locus YOR144C, strain elg1, stronger effect = lower value 0.991 | S. cerevisiae deletion strains, locus YOR184W, strain ser1, stronger effect = lower value 0.998 | [8] 1 | S. cerevisiae deletion strains, locus YOR316C, strain cot1, stronger effect = lower value 0.992 | [9] 1.02 | S. cerevisiae deletion strains, locus YPR119W, strain clb2, stronger effect = lower value 0.993 | S. cerevisiae deletion strains, locus YPR141C, strain kar3, stronger effect = lower value 0.989 | S. cerevisiae deletion strains, locus YPR163C, strain tif3, stronger effect = lower value 0.984 | S. cerevisiae deletion strains, locus YPR167C, strain met16, stronger effect = lower value 0.99 | S. cerevisiae deletion strains, strain wtn01, stronger effect = lower value 0.983 | S. cerevisiae strains, strain wild type, stronger effect = lower value 1.01

CCN(CC)C(=O)c1ccc(O)c(OC)c1
inactive: [1] 1.01 | S. cerevisiae deletion strains, locus YAL040C, strain CLN3, stronger effect = lower value 1.05 | S. cerevisiae deletion strains, locus YCL061C, strain MRC1 (second series), stronger effect = lower value 1 | S. cerevisiae deletion strains, locus YDR363W, strain ESC2, stronger effect = lower value 1.01 | S. cerevisiae deletion strains, locus YER002W, strain NOP16, stronger effect = lower value 1.03 | [2] 0.964 | [3] 0.997 | [4] 1 | [5] 0.957 | [6] 0.99 | S. cerevisiae deletion strains, locus YNL175C, strain NOP13, stronger effect = lower value 1.01 | [7] 0.938 | S. cerevisiae deletion strains, locus YNL197C, strain WHI3, stronger effect = lower value 0.999 | S. cerevisiae deletion strains, locus YNL224C, strain SQS1, stronger effect = lower value 1.01 | S. cerevisiae deletion strains, locus YNL322C, strain KRE1, stronger effect = lower value 1.03 | S. cerevisiae deletion strains, locus YOR083W, strain WHI5 (second series), stronger effect = lower value 1.01 | [8] 0.985 | [9] 0.975
